4 compounds from PubChem BioAssay (EPA / NIEHS) can be followed below.

Inconclusive results are not listed. Activity calls are given as the source filed them. How the source made its calls, unless noted: active means hit-call score of the fitted dose curve at least 0.9, where 1 is the maximum; inactive means score below 0.9.

Read-out in test [1]: solute carrier (SLCO1B1), SLCO1B1 (gene 10599)
Kind of test: LTEA_HepaRG_SLCO1B1: Life Technologies and Expression Analysis (LTEA) Assay for solute carrier (SLCO1B1) using HepaRG (AID 2283530). The following applies: mRNA level, 48 h; actives raise or lower the signal. The essentials: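 Differentiated human HepaRG cells, plated 48 h, switched to serum-free induction medium and exposed in duplicate for 48 h to 8 half-log concentrations (top 100 uM) in 0.5% DMSO. SLCO1B1 mRNA by TaqMan qRT-PCR, normalized to ACTB/GAPDH/POLR2A.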

Read-out in test [2]: sulfotransferase 2A1 (SULT2A1), SULT2A1 (gene 6822)
Description: LTEA_HepaRG_SULT2A1: Life Technologies and Expression Analysis (LTEA) Assay for sulfotransferase 2A1 (SULT2A1) using HepaRG (AID 2283531). The settings on record: mRNA level, 48 h; actives raise or lower the signal. The essentials: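 Differentiated human HepaRG cells in serum-free induction medium were exposed for 48 h to eight half-log concentrations (top 100 uM, 0.5% DMSO). SULT2A1 mRNA was measured by qRT-PCR, normalized to ACTB, GAPDH and POLR2A, and fitted bidirectionally against DMSO.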

Read-out in test [3]: Transforming Growth Factor (TGFA), TGFA (gene 7039)
Description: LTEA_HepaRG_TGFA: Life Technologies and Expression Analysis (LTEA) Assay for Transforming Growth Factor (TGFA) using HepaRG (AID 2283532). The settings on record: mRNA level, 48 h; actives raise or lower the signal. A digest of the protocol: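 Differentiated HepaRG cells exposed 48 hours in serum-free induction medium, 0.5% DMSO vehicle, 8-point half-log series from 100 uM, in duplicate. TGFA mRNA by TaqMan qRT-PCR, normalised to ACTB, GAPDH, POLR2A; bidirectional fit versus DMSO.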

Read-out in test [4]: Transforming Growth Factor (TGFB1), TGFB1 (gene 7040)
Kind of test: LTEA_HepaRG_TGFB1: Life Technologies and Expression Analysis (LTEA) Assay for Transforming Growth Factor (TGFB1) Transporter using HepaRG (AID 2283533). The settings on record: mRNA level, 48 h; actives raise or lower the signal. A digest of the protocol:
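Differentiated human HepaRG cells in serum-free induction medium were exposed in duplicate for 48 h to eight concentrations (top 100 uM, half-log steps, 0.5% DMSO). TGFB1 mRNA was quantified by qRT-PCR, normalized to ACTB, GAPDH, POLR2A, and fitted bidirectionally against DMSO.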

Read-out in another test: TIMP1, TIMP1 (gene 7076)
Description: LTEA_HepaRG_TIMP1: Life Technologies and Expression Analysis (LTEA) Assay for TIMP1 using HepaRG (AID 2283534). The following applies: mRNA level, 48 h; actives raise or lower the signal. The essentials:
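Differentiated human HepaRG cells in serum-free induction medium were exposed 48 h to chemicals (8 half-log concentrations, top 100 uM, 0.5% DMSO). TIMP1 mRNA was quantified by TaqMan qRT-PCR, normalized to ACTB/GAPDH/POLR2A; bidirectional fit versus DMSO.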

Read-out in test [5]: Tumor necrosis factor receptor 1 (TNFRSF1A), TNFRSF1A (gene 7132)
Kind of test: LTEA_HepaRG_TNFRSF1A: Life Technologies and Expression Analysis (LTEA) Assay for Tumor necrosis factor receptor 1 (TNFRSF1A) using HepaRG (AID 2283535). The following applies: mRNA level, 48 h; actives raise or lower the signal. The essentials:
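Differentiated human HepaRG cells were exposed in duplicate for 48 h in serum-free induction medium to eight concentrations (top 100 uM, half-log steps, 0.5% DMSO). TNFRSF1A mRNA was quantified by qRT-PCR, normalized to ACTB, GAPDH and POLR2A, then fitted bidirectionally against DMSO.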

Read-out in test [6]: Thyroid Hormone Responsive (THRSP), THRSP (gene 7069)
Description: LTEA_HepaRG_THRSP: Life Technologies and Expression Analysis (LTEA) Assay for Thyroid Hormone Responsive (THRSP) using HepaRG (AID 2283536). The settings on record: mRNA level, 48 h; actives raise or lower the signal. The essentials: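 Differentiated HepaRG cells treated 48 h in serum-free induction medium with 8 half-log concentrations up to 100 uM (0.5% DMSO), duplicates. THRSP mRNA by TaqMan qRT-PCR normalised to ACTB, GAPDH, POLR2A; bidirectional fit versus DMSO.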

Read-out in test [7]: Cellular tumor antigen p53 (Homo sapiens) (UniProt P04637)
Description: LTEA_HepaRG_TP53: Life Technologies and Expression Analysis (LTEA) Assay for Tumor Protein P53 (TP53) using HepaRG (AID 2283537). The following applies: mRNA level, 48 h; actives raise or lower the signal. The essentials:
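Read-out is TP53 transcript level by microfluidic qRT-PCR, normalised to three housekeeping genes and fitted bidirectionally against DMSO. Human HepaRG cells received compounds for 48 h, highest concentration 100 uM.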

Read-out in test [8]: UDP glucuronosyltransferase (UGT1A1), UGT1A1 (gene 54658)
Description: LTEA_HepaRG_UGT1A1: Life Technologies and Expression Analysis (LTEA) Assay for UDP glucuronosyltransferase (UGT1A1) using HepaRG (AID 2283538). The following applies: mRNA level, 48 h; actives raise or lower the signal. The essentials: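 HepaRG cells, 0.5% DMSO vehicle, 48 h exposure in serum-free induction medium to 8-point half-log series topping at 100 uM, in duplicate. UGT1A1 mRNA by Fluidigm qRT-PCR, normalized to ACTB/GAPDH/POLR2A; bidirectional fit versus DMSO.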

Read-out in test [9]: X-box binding protein 1 (XBP1), XBP1 (gene 7494)
Kind of test: LTEA_HepaRG_XBP1: Life Technologies and Expression Analysis (LTEA) Assay for X-box binding protein 1 (XBP1) using HepaRG (AID 2283540). The settings on record: mRNA level, 48 h; actives raise or lower the signal. A digest of the protocol:
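Differentiated human HepaRG cells in serum-free induction medium were exposed in duplicate for 48 h to eight half-log concentrations up to 100 uM in 0.5% DMSO. XBP1 mRNA was quantified by qRT-PCR, normalised to ACTB, GAPDH and POLR2A, with bidirectional fitting against DMSO.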

The nature of test [10]: LTEA_HepaRG_LDH_cytotoxicity: Cytotoxicity Assessment in the Life Technologies and Expression Analysis (LTEA) Assay (AID 2283563; active means hit-call score of the fitted dose curve at least 0.9, where 1 is the maximum;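 on AC50: LDH activity released into spent culture medium as a marker of cell death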). A digest of the protocol:
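Differentiated human HepaRG cells, plated 48 h beforehand, were switched to serum-free induction medium and exposed for 48 h to eight half-log concentrations (top 100 uM) in 0.5% DMSO. LDH was measured in spent medium; activity was fitted relative to DMSO vehicle.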

The target in test [11] is Cellular tumor antigen p53 (Homo sapiens) (UniProt P04637). Description: TOX21_p53_BLA_p2_ratio: Tox21 HCT-116 p53 Agonism Beta-lactamase Assay, Ratio, Phase 2 (AID 2283592; active means hit-call score of the fitted dose curve at least 0.9, where 1 is the maximum). The essentials: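 HCT116 cells carrying a p53-responsive beta-lactamase reporter were plated, incubated 5 h at 37C, then dosed with compounds in DMSO (217-fold dilution) for 16 h. CCF4-AM substrate was added for 2 h at room temperature; the 460/530 nm emission ratio gave gain-of-signal activity relative to DMSO.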

Test [12] in a line: TOX21_p53_BLA_p3_viability: Viability Assessment in the Tox21 HCT-116 p53 Agonism Beta-lactamase Assay, Phase 3 (AID 2283593; active means hit-call score of the fitted dose curve at least 0.9, where 1 is the maximum;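 further: cells exposed to compound for 16 h before reading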). The essentials:
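HCT116 cells, 4000/well, dosed 5 h after plating by pin transfer (217-fold dilution from DMSO stock) and incubated 16 h at 37C, 5% CO2. Viability read as ATP luminescence with CellTiter-Glo after 30 min at room temperature.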

Test [13] deals with Cellular tumor antigen p53 (Homo sapiens) (UniProt P04637). Description: TOX21_p53_BLA_p3_ratio: Tox21 HCT-116 p53 Agonism Beta-lactamase Assay, Ratio, Phase 3 (AID 2283596; active means hit-call score of the fitted dose curve at least 0.9, where 1 is the maximum). The essentials: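 HCT116 p53-bla cells (4000/well) given compound in DMSO (217-fold dilution) after 5 h, incubated 16 h at 37C. CCF4-AM substrate 2 h at room temperature; 460/530 nm emission ratio, gain fitted against DMSO.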

Test [14] is described as follows: TOX21_p53_BLA_p4_viability: Viability Assessment in the Tox21 HCT-116 p53 Agonism Beta-lactamase Assay, Phase 4 (AID 2283597; active means hit-call score of the fitted dose curve at least 0.9, where 1 is the maximum;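 further: hits lower the luminescence signal meaning cytotoxicity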). A digest of the protocol: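 HCT116 p53-bla cells (4000/well) rested 5 h at 37C, then received compounds in DMSO (217-fold dilution) for 16 h at 37C, 5% CO2. CellTiter-Glo was added after the CCF4-AM read, and luminescence was read after 30 min at room temperature.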

In test [15] the target is Cellular tumor antigen p53 (Homo sapiens) (UniProt P04637). Description: TOX21_p53_BLA_p5_ratio: Tox21 HCT-116 p53 Agonism Beta-lactamase Assay, Ratio, Phase 5 (AID 2283599; active means hit-call score of the fitted dose curve at least 0.9, where 1 is the maximum). A digest of the protocol: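 HCT-116 p53-bla cells (4000/well) plated 5 h, dosed with compound (217-fold DMSO dilution) for 16 h at 37 C; CCF4-AM substrate 2 h at room temperature. Activity is the 460/530 nm emission ratio (405 nm excitation), fitted in gain-of-signal direction versus DMSO.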

Test [16] can be described thus: TOX21_p53_BLA_p5_viability: Viability Assessment in the Tox21 HCT-116 p53 Agonism Beta-lactamase Assay, Phase 5 (AID 2283600; active means hit-call score of the fitted dose curve at least 0.9, where 1 is the maximum). The essentials: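 Cells were plated at 4000/well, rested 5 h at 37C, then given compounds in DMSO (217-fold dilution) for 16 h at 37C, 5% CO2. Following the CCF4-AM beta-lactamase read, CellTiter-Glo was added and luminescence was read after 30 min at room temperature.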

Test [17] has as its target Cellular tumor antigen p53 (Homo sapiens) (UniProt P04637). Kind of test: TOX21_p53_BLA_p4_ratio: Tox21 HCT-116 p53 Agonism Beta-lactamase Assay, Ratio, Phase 4 (AID 2283601; active means hit-call score of the fitted dose curve at least 0.9, where 1 is the maximum). The essentials:
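HCT-116 p53 beta-lactamase reporter cells (4000/well) preincubated 5 h, then compound (217-fold dilution of DMSO stock) for 16 h at 37C. CCF4-AM substrate added 2 h at room temperature; 460/530 nm emission ratio fitted upward versus DMSO.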

Chain of Cellular tumor antigen p53 (Homo sapiens) (P04637 whole entry, looked up): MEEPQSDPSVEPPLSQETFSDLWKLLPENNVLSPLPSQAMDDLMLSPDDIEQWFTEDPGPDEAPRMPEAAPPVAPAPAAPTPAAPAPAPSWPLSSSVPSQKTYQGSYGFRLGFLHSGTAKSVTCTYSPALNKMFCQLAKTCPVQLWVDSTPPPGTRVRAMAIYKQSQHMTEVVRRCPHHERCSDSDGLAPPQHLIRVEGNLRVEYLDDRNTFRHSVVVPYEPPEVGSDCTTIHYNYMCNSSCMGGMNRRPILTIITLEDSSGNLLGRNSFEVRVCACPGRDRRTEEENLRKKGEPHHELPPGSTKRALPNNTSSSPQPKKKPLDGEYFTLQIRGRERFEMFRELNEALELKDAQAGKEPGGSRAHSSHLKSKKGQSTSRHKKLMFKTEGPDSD

Take `OCCOc1ccccc1`: the outcome is “inactive” in test [1]; “inactive” in test [2]; “inactive” in [3]; “inactive” in test [4]; “inactive” with TIMP1, TIMP1 (gene 7076); “inactive” in test [5]. For the same compound, the outcome in test [6], in test [7], in test [8], in test [9], in test [10] and in test [11] was inactive. Further, the result in test [12], in [13], in [14], in test [15], in [16] and in test [17] was inactive.
Regarding `O=[N+]([O-])/N=C1\NCCN1Cc1ccc(Cl)nc1`, the AC50 is 50 µM (active) in [1]; 31.8 µM (active) in [2]; 28.1 µM (active) in [5]; 50 µM (active) in test [6]; 25.5 µM (active) in [9]. Besides, the outcome in test [3] was “inactive”; in test [4], “inactive”; in the test with TIMP1, TIMP1 (gene 7076), “inactive”; in [8] it was “inactive”; in [10], “inactive”.
`CCOC1Oc2ccc(OS(C)(=O)=O)cc2C1(C)C` (stereo not drawn): the AC50 in [1] is 73.6 µM (active); in test [2], 83.5 µM (active); in [3], 90.8 µM (active); in test [6], 89.3 µM (active); in [8], 11.8 µM (active); in test [10] it was 83.8 µM (active). The outcome in [4] is “inactive”; with TIMP1, TIMP1 (gene 7076) it was “inactive”; in test [5], “inactive”; in [9], “inactive”.
In the case of `CCCN(CCC)c1c([N+](=O)[O-])cc(C(F)(F)F)cc1[N+](=O)[O-]`, the outcome in test [1] was “inactive”; in test [2], “inactive”; in test [3] it was “inactive”; in test [4], “inactive”; with TIMP1, TIMP1 (gene 7076), “inactive”; in test [5], “inactive”. The compound was classed as inactive in [6], in test [9] and in test [10]. Further, the concentration at half-maximal activity (AC50) in [8] is 29.2 µM (active).

Usually AC50 stands for the concentration giving half of the maximal activity seen.
